The full list was thinned out, with hits kept by preference.
Pf Dd2 growth – Plasmodium falciparum Dd2 growth inhibition; P. falciparum Dd2 growth, SYBR Green, 72 h; Potency, µM (series often up to 28.9 µM), for the others: at the highest dose activity, negative = inhibition, most hits filed as inhibitors; hit rate 4.3% among 120,000; AID 1347417; active = well fitted inhibition curve with a large enough effect;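 note: plate controls were DMSO vehicle for no effect and reference drug for full effect; nearly all actives have a fitted effect of over 65% in size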
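Infected erythrocytes (Dd2, 0.3% parasitemia, 2.5% hematocrit final) are added to compound in RPMI-1640/Albumax II medium, grown 72 h at 37C in low oxygen, then lysed with saponin/Triton-X containing SYBR Green and read by fluorescence.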
* marks the source's active call; other numbers are inactive results; i = inactive; [ ] = remark or other dose. Potency is the fitted concentration of half-maximal effect.

SMILES | Pf Dd2 growth
CN1C(=O)c2cccn2CC1C(=O)NCc1cccc(F)c1 (centres undefined) | -21.8%
Cn1cc(CN2CCCC(COc3ccccc3C(=O)N3CCOCC3)C2)c2ccccc21 (centres undefined) | i
Cn1nnnc1SCCCNCc1cccc(OCc2ccccc2Cl)c1 | 10µM*
COCCN1C(=O)c2ccccc2C(C(=O)Nc2ccc(F)cc2)C12CCCCC2 (centres undefined) | -19.2%
O=C(N[C@H]1CCN2C(=O)[C@@H](Cc3c[nH]c4ccccc34)NC(=O)[C@H]12)c1ccccc1 | -3.6%[44.1 µM]
Cc1ccccc1Nc1c(-c2ccc(N3CCOCC3)cc2)nc2ccc(Cl)cn12 | 8.91µM*
Cc1oc2ccn(Cc3ccccc3F)c(=O)c2c1C(=O)N1CCN(c2ccccc2)CC1 | -21.5%
O[C@@H]1C[C@@H](c2nc(-c3ccc(C(F)(F)F)cc3)no2)N(Cc2cccc(OC(F)(F)F)c2)C1 | i
COc1cc2c(cc1OC)C(CNC(=O)CC(C)C)N(C(=O)NC(C)C)CC2 (centres undefined) | i
COc1ccc(C(=O)N[C@@H]2CN(C)C[C@H]2CN(C)C)cc1OC | 3.9%
COC[C@@H]1[C@@H](NC(=O)c2ccc3c(c2)ncn3C)[C@@H]2CCO[C@H]12 | -20.8%
CCN1c2cc(C(=O)N3CCC(C(N)=O)CC3)ccc2C(=O)N2CCCCCC21 (centres undefined) | 26.9%
Cc1ccn2c(Nc3ccccc3C)c(-c3ccc(N4CCOCC4)cc3)nc2c1 | 6.31µM*
O=C1NCC2(CCN(C(=O)c3cn(CCC4CCCCN4)nn3)CC2)O1 (centres undefined) | -11.3%
CCOC(=O)Cn1c(=O)n(-c2ccccc2OC)c2nc(-c3ccccc3F)nc(C(N)=O)c21 | -29.8%
Cc1ccc2c(c1)nc1n2[C@@H](CN(Cc2ccc(C(=O)O)cc2)Cc2ccc(C(=O)O)cc2)COC1 | -11.7%
C[C@]1(CO)[C@H]2Cc3sc(NC(=O)c4cccs4)nc3[C@@H](CC(=O)NCc3cccnc3)[C@]2(C)CC[C@H]1O | i
CCOc1ccc2c(n1)CCN(C(=O)Cc1ccc(F)cc1)C2 | -16.8%
Clc1cccc(N2CCN(C3CCCN(CCCc4ccccc4)C3)CC2)c1 (centres undefined) | i
Cc1nc2scc(CC(=O)NC3CC3)n2c(=O)c1-c1cc(C)n(-c2ccccc2F)n1 | i
CC1=C(C(=O)OC(C)C)C(c2ccccc2C)N2C(CC(=O)NC3CC3)=CSC2=N1 (centres undefined) | 7.94µM*
CN1C(=O)CS(=O)(=O)C12CCN(C(=O)c1ccc(F)c(F)c1)CC2 | 10.1%
C[C@]1(CO)[C@H]2Cc3sc(NC(=O)COc4ccccc4)nc3[C@@H](CC(=O)O)[C@]2(C)CC[C@H]1O | -0.6%
C[S+](=O)([O-])c1ccc(-c2nc(C(=O)N3CCCC3)n3ccncc23)cc1 | 12.6µM*
O=C(c1ccco1)N1CCc2nn(Cc3ccccc3)c(=O)n2CC1 | i
SMILES | Pf Dd2 growth
CCOC(=O)c1cc(-c2ccccc2)n(-c2cccc(C(=O)N(CC)c3ccccc3)c2)c1C | i
CCC(=O)N1CCc2c(C(=O)NCc3cc(C)ccc3C)cccc21 | 11.2µM*
O=C(Cc1ccsc1)N1CCC2(CC1)CC(OCC1CC1)CCO2 (centres undefined) | i
C[C@@]1(O)CCN(Cc2cccc(OC(F)F)c2)C[C@@H]1O | 3.3%
Oc1ccc(-c2nc(C3CC3)nc3c2CCN(Cc2ccccn2)CC3)cc1 | i
O=C(C1CC(=O)N(c2n[nH]c3cccc(F)c23)C1)N1CCN(c2ccc(Cl)cc2)CC1 (centres undefined) | -21.3%
CN(C)c1ccc(-c2nc3ccccn3c2Nc2ccc3c(c2)OCCO3)cc1 | 10µM*
CCN1CCN(C(c2ccccc2F)c2c(O)cc(C)n(CCOC)c2=O)CC1 (centres undefined) | i
O=C(NCCC1CCN(C(=O)Nc2ccc(F)cc2F)CC1)c1ccccc1 | -1.6%
Fc1ccc(Nc2c3c(nc4ccccc24)CCC3)cc1 | -11.2%
CCCC(=O)N1CCc2cc(OC)c(OC)cc2C1COc1ccccc1OC (centres undefined) | 12.6µM*
COc1ccccc1NC(=O)C1=C(C)Nc2nc3ccccc3n2C1c1cccc(OC)c1OC (centres undefined) | i
COc1ccc(C(=O)N2CC(c3nnc(-c4ccncc4)o3)C3(CCOCC3)C2)c(C)c1 (centres undefined) | i
Cc1noc(C)c1CN1CCc2nc(C(=O)Nc3ccccc3)oc2CC1 | i
CC(C)N1CCN(C(=O)c2ccc(N3CC4CC(C3)[C@H]3CCCC(=O)N3C4)nc2)CC1 (some centres undefined) | -24.4%
Cc1cc(C(=O)N2CCN(c3ccccc3)CC2)c2c(C)nn(-c3cccc(F)c3)c2n1 | 15.7%
Cc1cc(C)cc(N2C(=O)CCSC23C(=O)N(Cc2ccccc2)c2ccccc23)c1 (centres undefined) | i
O=[S+]([O-])(c1cccs1)N1CCc2nc(C3CC3)nc(-c3ccc(Cl)cc3)c2CC1 | 3.98µM*
COc1ccc(NC(=O)COc2cccc(-c3nnc4n3CCCC4)c2)cc1OC | 7.94µM*
COc1ccc(NS(=O)(=O)c2cc3c(cc2C)NC(=O)CO3)c(OC)c1 | 4.0%
